Bioassay records (PubChem)
HCMV inh: human cytomegalovirus inhibition | HFF cells, HCMV-luciferase reporter, 72 h; hits give low values | activity change, negative = inhibition, % at 57.5 µM | AID 1259415 | 4.5% of 410,000 active; in the data active = activity change below about -60%; inconclusive = no clear call, values can overlap the other calls; inactive = above about -39%; note: % is set by controls: 0 for no effect and ±100 for the full control effect
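Human foreskin fibroblasts infected with luciferase-reporter HCMV at MOI 1 PFU/cell, compounds at two doses. Luciferase measured 72 h post infection; normalized to buffer-only basal and Salinomycin (10uM) controls.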
Shiga inhibitor: Shiga toxin inhibition | inhibition, % at 38.7 µM | Vero cells, Shiga toxin protein synthesis inhibition reporter | AID 2315 | 9.2% of 290,000 active; in the data active = inhibition mostly above about 28%, no sharp cut-off; inactive = mostly below about 43%; note: 0% is about no effect
Pf growth 96h: inhibits malaria parasite growth, 96 h. P. falciparum luciferase reporter growth, 96 h. AID 504834. Potency, µM (series often up to 28.7 µM), for inactives: at the top dose activity change, negative = inhibition, actives largely listed as inhibitors. 6.9% of 320,000 active; note: potency is the fitted concentration of half-maximal effect; % is set by controls: 0 for no effect and ±100 for the full control effect
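Two parasite generations (96 h, 37 C, 5% CO2) of compound exposure in infected erythrocytes (0.05% parasitemia, 2% hematocrit). Luciferase-reporter P. falciparum; decreased luminescence indicates inhibited growth, aimed at apicoplast-acting delayed death.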
Pf growth 48h: P. falciparum growth inhibition at 48 hours (one generation) | P. falciparum luciferase growth in erythrocytes, 48 h | Potency, µM (titrated, usually from 28.7 µM), without a hit: at the top dose activity change, negative = inhibition, most hits filed as inhibitors | 5.9% of 310,000 active | AID 504832; note: potency is the fitted concentration of half-maximal effect; % is set by controls: 0 for no effect and ±100 for the full control effect
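Luciferase-expressing P. falciparum in infected erythrocytes (2% hematocrit, 0.1% parasitemia final) in RPMI 1640/0.5% Albumax were exposed to compound for 48 hours at 37 C, 5% CO2; growth read as luminescence.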
HCV inh: HCV inhibition. Huh7.5.1 HCVcc-Cre infection, luciferase reporter, 44 h. Potency, µM (titrated, usually from 41.8 µM), without a hit: at the top dose activity change, negative = inhibition, most hits filed as inhibitors. 3.4% of 340,000 active. AID 651820; note: potency is the fitted concentration of half-maximal effect; % is set by controls: 0 for no effect and ±100 for the full control effect
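Seed cells (1,000/well) for 4 h; treat with compound and infect with HCVcc-Cre, moi about 0.5. Incubate 44 h, then detect luciferase activity.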
Cycloheximide cs: affects cycloheximide protein synthesis inhibition readout, counter-screen; cell reporter, cycloheximide protein synthesis inhibition counterscreen; max response, %; 12% of 300,000 active; in the data active = max response mostly above about 13%, no sharp cut-off; inactive = mostly below about 14%; note: read at 38.3 µM for the half of the compounds with a filed dose; 0% is about no effect
The depositor's hits bear a star; ? = inconclusive; / = no result shown; + = active, no number. A selection: hits, their analogues and other compounds. The true share with any hit is near 21%. Unless noted, calls come from the whole dose curve; as a rule, active = well fitted inhibition curve with a large enough effect; inconclusive = small, poorly fitted or top-dose-only effect, or another doubt; inactive = no such curve, though single readings can be large or run the other way.

SMILES	HCMV inh	Shiga inhibitor	Pf growth 96h	Pf growth 48h	HCV inh	Cycloheximide cs
Cc1nn(-c2ccccc2)c(C)c1/C=N/NC(=O)c1cnccn1	0	40	23%	27%	-7%	16*
Cc1ccc(C)c(NC(=O)C(OC(=O)c2ccc(NC(=O)CC#N)cc2)c2ccccc2)c1 (stereo not given)	-3	/	?	10µM*	-13%	/
COc1ccc(NC(=O)C(c2cc3c(cc2[N+](=O)[O-])OCO3)N(C)c2ccccc2)cc1 (stereo not given)	-38	47	-36%	6%	-19%	19*
Cn1c(-c2cccs2)nc2ccccc21	-14	125*	-7%	255%	18%	35*
CC1(c2ccccc2)CC(C)(C)N(C(=O)CSc2nnc(N)s2)c2ccccc21 (stereo not given)	?	-10	5.2µM*	?	?	-6
N#CC1=C2SCCN2C(=O)C(C#N)C12CCCCC2 (stereo not given)	-4	-12	2.1µM*	-8%	-9%	4
O=C(COC(=O)c1cc(-c2ccccc2)nc2ccccc12)Nc1ccc2c(c1)OCO2	-6	-8	25%	9%	-6%	-2
CCOC(=O)c1ccc(N2C(=O)c3n[nH]c(-c4ccco4)c3C2c2cccc(F)c2)cc1 (stereo not given)	-98*	/	/	/	/	/
Cc1ccc(C(=O)N2CCN(Cc3ccc4c(c3)OCO4)CC2)c(Cl)c1	-31	-1	?	-10%	11µM*	1
CSc1nc(-c2ccccc2)nn1C(=O)c1ccc(C)cc1	60	65	37%	31%	3%	15*
CCCn1c(N)c(C(=O)CSc2nc3ccccc3s2)c(=O)[nH]c1=O	-66*	61*	?	?	?	15
COC(=O)c1ccc2nc(C)cc(Nc3ccccc3C)c2c1	22	-6	?	?	?	1
CCSC1=C(C#N)C(c2ccccc2OC)CC(=O)N1 (stereo not given)	-75*	12	7%	9%	-8%	-1
O=C(Nc1ccc2c(c1)Cc1ccccc1-2)c1ccc(Br)o1	17	35*	?	3%	?	34*
CC1=C(C(=O)NC2CCCCC2C)C2(CCC(C)CC2)OC1=O (stereo not given)	1	3	-5%	9.3µM*	12%	-5
Cc1ccc(-n2ncc3c(N4CCCCC4)ncnc32)cc1Cl	-89*	/	/	/	/	/
Cc1cccc(CC(C)NC(=O)c2cc(COc3ccc(C)c(C)c3)on2)n1 (stereo not given)	43	98*	1%	?	?	77*
CC1CCCC(C)N1C(=O)COC(=O)c1nn(C)c(=O)c2ccccc12 (stereo not given)	17	31	-16%	-3%	3%	11
COC(=O)CSc1nc(C)cc(C)c1C#N	-32	-19	?	27%	-7%	11
COc1ccc(-c2noc(COc3ccc(C)cc3C)n2)cc1OC	3	/	/	/	/	/
Cc1ccc2nc(N3CCN(C(=O)c4ccc(F)cc4)CC3)c(C#N)cc2c1	0	3	?	34%	?	0
CCN(c1ccccc1)S(=O)(=O)c1ccc(C(=O)NCC(c2ccccc2OC)N2CCCC2)cc1 (stereo not given)	-8	/	/	/	25µM*	/
O=C(COc1ccccc1)N(Cc1cccnc1)c1nc2ccc(Cl)cc2s1	29	/	/	/	/	/
CCOC(=O)c1ccc(NC(=S)N(CCCN2CCN(CC)CC2)Cc2ccco2)cc1	-35	-2	9%	?	?	-1
CCCNC(=O)c1nnc2n1CCN(C(=O)c1ccc(F)c(F)c1)C2	-4	/	/	/	/	/
SMILES	HCMV inh	Shiga inhibitor	Pf growth 96h	Pf growth 48h	HCV inh	Cycloheximide cs
CCOC(=O)c1ccccc1NC(=O)C1CCCO1 (stereo not given)	29	8	-22%	3%	-2%	-1
CN=C(c1ccc(C)cc1)n1c(=S)nc(-c2ccc(C)cc2)n(C)c1=S	15	85*	?	?	-9%	43*
CCOC(=O)C(Cc1ccccc1)(Nc1ccccc1OC)C(O)c1ccccc1Br (stereo not given)	-5	/	/	/	/	/
Cc1ccccc1Nc1nc(N)nc(COC(=O)c2cccc(S(=O)(=O)N(C)c3ccccc3)c2)n1	-15	13	5.9µM*	?	?	-2
CC(C)(C)C(=O)Nc1ccc(N2CCN(c3ccc(C(F)(F)F)cn3)CC2)nc1	-10	-11	?	?	-10%	-3
Cc1nn(-c2ccccc2)c(C)c1/C=N/NC(=O)c1cccs1	33	26	?	?	?	15*
C=CCn1c(=N)n(CC(=O)c2ccc(Cl)cc2)c2ccccc21	-19	-1	0%	?	?	8
CCN(CC)Cc1c(O)ccc2occ(C(=O)c3ccccc3)c12	-20	78*	?	38%	-20%	39*
CN(CC(=O)Nc1ccc(Cl)c(C(F)(F)F)c1)C(=O)C1CSC2(C)CCC(=O)N12 (stereo not given)	12	/	0%	?	5%	/
Cc1cc2c3c(c1C)C1(C(=O)N3C(C)(C)CC2C)C(C#N)=C(N)OC2=C1C(=O)CC(C)(C)C2 (stereo not given)	19	16	9.3µM*	13µM*	25%	-2
COc1cc2nc(SCC(=O)Nc3cccc(C)c3)n3nc(-c4ccccc4)nc3c2cc1OC	-26	/	/	/	/	/
COc1ccc(C(=O)N2c3ccccc3C(C)(c3ccc(Cl)cc3)CC2(C)C)cc1 (stereo not given)	-93*	/	/	/	/	/
CCSC1=C(C#N)C2(CCCCC2)C(C#N)C(=O)N1 (stereo not given)	-22	1	0%	12%	11%	-5
S=C(NCc1ccco1)Nc1ccc(Cl)cc1Cl	-74*	+	33%	73%	-14%	22*
O=C(O)c1ccccc1SCCS(=O)(=O)c1ccc(Cl)cc1Cl	/	-5	-1%	0%	20%	-4
Cn1c(-c2ccc(Br)cc2)cnc1NCc1cccnc1	9	-20	?	?	-8%	10
O=C(O)c1cc2c(=O)c3ccccc3oc2nc1C(F)(F)F	103	-6	39%	37%	7%	-4
CCN(CC)CCC#CC(O)(c1ccccc1)c1ccccc1	-1	-6	9.3µM*	-20%	0%	-2
S=C1NC[C@H](Cc2ccccc2)N1CC1CCN(CCCC2CCCCC2)CC1	-105*	/	/	/	/	/
COc1ccc(CNc2ccc(Cl)cc2)cc1Cn1ccnc1	-20	-5	0%	?	?	5
COC(=O)c1cnn(-c2cc(Oc3ccccc3)ncn2)c1N	-1	27	66%	14%	-1%	23*
Cc1cccc(C(=O)Nc2ccccc2OCc2cc(=O)n3cc(C)ccc3n2)c1	16	/	/	/	/	/
CC(C)(Oc1ccc(Cl)cc1)C(=O)NNC(=O)c1ccc(Br)o1	88	2	-17%	-2%	2%	15*
CCOc1ccccc1NC(=O)C1CCN(S(=O)(=O)c2ccc3[nH]c(=O)oc3c2)CC1	-8	/	/	/	/	/
Cc1cc(=O)[nH]c(-c2ccccc2)n1	11	-21	/	-7%	5%	7
